# Article PMC7862700, “An all-to-all approach to the identification of sequence-specific readers for epigenetic DNA modifications on cytosine”
# What was measured:
# Assay in all cases: DAPPL (digital affinity profiling via proximity ligation, sequencing); 10 mM Tris-HCl pH 7.5, 50 mM NaCl, 1 mM DTT, 4% glycerol, room temperature, 30 min; GST-TFs on glutathione beads, 16-mer random dsDNA library, 0.1% formaldehyde crosslink after washing; high values mean tight binding
# FLI1 = target: T1, FLI1 (Homo sapiens, UniProt Q01543 1-452); conditions: protein: recombinant; tags: N-terminal GST; dsDNA, one strand shown
# T1 sequence: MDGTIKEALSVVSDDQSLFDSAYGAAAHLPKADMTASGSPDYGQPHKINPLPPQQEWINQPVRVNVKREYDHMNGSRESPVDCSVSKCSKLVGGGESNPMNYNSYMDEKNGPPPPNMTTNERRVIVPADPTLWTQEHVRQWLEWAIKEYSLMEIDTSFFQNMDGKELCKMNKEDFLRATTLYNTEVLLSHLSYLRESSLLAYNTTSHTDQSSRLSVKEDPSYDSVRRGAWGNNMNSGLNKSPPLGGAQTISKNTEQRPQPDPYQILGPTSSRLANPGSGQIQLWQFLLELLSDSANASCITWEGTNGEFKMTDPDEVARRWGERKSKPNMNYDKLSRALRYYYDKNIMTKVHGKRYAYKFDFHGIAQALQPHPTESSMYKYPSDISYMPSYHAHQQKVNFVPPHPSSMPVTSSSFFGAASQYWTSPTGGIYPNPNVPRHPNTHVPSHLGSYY
# Procedure, shortened: (§1)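 Human transcription factors carrying a GST fusion were produced in yeast, bound to glutathione beads, tagged with DNA barcodes and pooled together with a tag-only sample. Each pool was held with 200 nmole of a random double-stranded 16-mer DNA library in Tris/NaCl/DTT/glycerol buffer for 30 min at room temperature, then washed, crosslinked in 0.1% formaldehyde, proximity-ligated with BsaI/T4 ligase (1 h, 37 °C), PCR-amplified and sequenced on an Illumina NextSeq500. Binding signal is the read frequency of each hexamer for a given factor divided by its frequency in the tag-only sample.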
# ELK1 = target: T2, ELK1 (Homo sapiens, UniProt P19419 1-428); conditions: protein: recombinant; tags: N-terminal GST; dsDNA, one strand shown
# T2 sequence: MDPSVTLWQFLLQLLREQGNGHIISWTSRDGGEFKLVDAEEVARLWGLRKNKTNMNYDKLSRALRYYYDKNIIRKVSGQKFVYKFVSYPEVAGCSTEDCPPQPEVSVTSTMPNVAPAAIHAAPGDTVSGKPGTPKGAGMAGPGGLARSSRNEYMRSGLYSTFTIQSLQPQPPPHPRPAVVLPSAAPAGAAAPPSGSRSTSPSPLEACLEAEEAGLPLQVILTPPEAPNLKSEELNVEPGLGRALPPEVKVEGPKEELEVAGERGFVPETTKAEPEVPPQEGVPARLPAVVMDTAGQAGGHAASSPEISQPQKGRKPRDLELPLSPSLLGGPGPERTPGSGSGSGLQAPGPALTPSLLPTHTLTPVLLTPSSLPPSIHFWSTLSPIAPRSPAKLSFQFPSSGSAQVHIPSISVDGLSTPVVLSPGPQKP
# Procedure, shortened: as §1
# GABPA = target: T3, GABPA (Homo sapiens, UniProt Q06546 1-454); conditions: protein: recombinant; tags: N-terminal GST; dsDNA, one strand shown
# T3 sequence: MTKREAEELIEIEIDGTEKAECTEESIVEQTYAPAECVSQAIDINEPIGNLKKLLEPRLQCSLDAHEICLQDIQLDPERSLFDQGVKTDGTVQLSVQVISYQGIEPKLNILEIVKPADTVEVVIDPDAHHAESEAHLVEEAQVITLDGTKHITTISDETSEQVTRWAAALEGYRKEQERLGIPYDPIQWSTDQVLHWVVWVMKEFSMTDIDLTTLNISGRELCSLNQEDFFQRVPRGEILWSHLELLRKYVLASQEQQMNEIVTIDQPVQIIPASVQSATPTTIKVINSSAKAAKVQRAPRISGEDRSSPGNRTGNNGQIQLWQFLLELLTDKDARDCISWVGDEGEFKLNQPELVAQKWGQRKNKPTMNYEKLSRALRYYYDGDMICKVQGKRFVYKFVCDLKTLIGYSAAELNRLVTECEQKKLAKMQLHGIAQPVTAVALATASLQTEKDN
# Procedure, shortened: as §1
# ERG = target: T4, ERG (Homo sapiens, UniProt P11308 1-479); conditions: protein: recombinant; tags: N-terminal GST; dsDNA, one strand shown
# T4 sequence: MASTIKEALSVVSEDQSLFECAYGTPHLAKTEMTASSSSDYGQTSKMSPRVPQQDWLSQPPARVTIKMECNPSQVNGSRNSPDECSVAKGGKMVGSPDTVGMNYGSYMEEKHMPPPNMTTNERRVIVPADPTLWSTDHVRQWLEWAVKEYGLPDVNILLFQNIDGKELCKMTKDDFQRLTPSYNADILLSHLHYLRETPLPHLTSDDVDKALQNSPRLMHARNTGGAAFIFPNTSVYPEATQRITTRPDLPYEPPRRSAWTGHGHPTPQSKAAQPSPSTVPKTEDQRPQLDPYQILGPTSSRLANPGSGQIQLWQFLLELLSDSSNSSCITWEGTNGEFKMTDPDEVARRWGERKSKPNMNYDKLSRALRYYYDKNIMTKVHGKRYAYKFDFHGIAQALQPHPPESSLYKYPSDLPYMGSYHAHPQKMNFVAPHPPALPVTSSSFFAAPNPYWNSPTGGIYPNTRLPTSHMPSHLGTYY
# Procedure, shortened: as §1
# ELF1 = ELF1 (Homo sapiens, UniProt P32519 1-619); conditions: protein: recombinant; tags: N-terminal GST; dsDNA, one strand shown
# Sequence of ELF1 (P32519 whole entry): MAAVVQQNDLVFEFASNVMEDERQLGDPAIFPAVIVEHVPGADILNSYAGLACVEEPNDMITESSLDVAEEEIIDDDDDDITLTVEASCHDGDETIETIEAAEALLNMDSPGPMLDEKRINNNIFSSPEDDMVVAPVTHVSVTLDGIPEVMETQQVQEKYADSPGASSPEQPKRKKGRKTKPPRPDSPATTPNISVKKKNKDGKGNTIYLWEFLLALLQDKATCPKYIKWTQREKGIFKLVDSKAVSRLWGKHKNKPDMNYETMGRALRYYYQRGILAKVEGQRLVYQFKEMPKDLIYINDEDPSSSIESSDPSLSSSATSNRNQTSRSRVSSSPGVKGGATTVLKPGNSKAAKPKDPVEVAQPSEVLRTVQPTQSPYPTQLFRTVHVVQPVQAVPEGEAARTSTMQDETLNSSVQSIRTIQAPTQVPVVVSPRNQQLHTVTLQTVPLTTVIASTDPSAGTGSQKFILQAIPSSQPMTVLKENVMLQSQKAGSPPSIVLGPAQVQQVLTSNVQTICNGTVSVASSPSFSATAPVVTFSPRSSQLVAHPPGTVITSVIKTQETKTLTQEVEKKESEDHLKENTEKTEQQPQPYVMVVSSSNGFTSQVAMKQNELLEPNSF
# Procedure, shortened: as §1
# EHF = target: T5, EHF (Homo sapiens, UniProt Q9NZC4 1-300); conditions: protein: recombinant; tags: N-terminal GST; dsDNA, one strand shown
# T5 sequence: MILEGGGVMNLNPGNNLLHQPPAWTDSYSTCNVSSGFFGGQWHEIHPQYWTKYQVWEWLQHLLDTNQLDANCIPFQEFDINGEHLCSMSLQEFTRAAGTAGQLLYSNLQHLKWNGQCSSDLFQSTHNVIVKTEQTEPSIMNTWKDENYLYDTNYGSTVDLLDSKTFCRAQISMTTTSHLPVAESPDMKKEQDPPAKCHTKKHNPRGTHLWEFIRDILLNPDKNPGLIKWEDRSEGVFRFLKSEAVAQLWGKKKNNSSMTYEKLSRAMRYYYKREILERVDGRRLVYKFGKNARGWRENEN
# Procedure, shortened: as §1
# SPI1 = SPI1 (Homo sapiens, UniProt P17947 1-270); conditions: protein: recombinant; tags: N-terminal GST; dsDNA, one strand shown
# Procedure, shortened: as §1
# SPIB = SPIB (Homo sapiens, UniProt Q01892 1-262); conditions: protein: recombinant; tags: N-terminal GST; dsDNA, one strand shown
# Sequence of SPIB (Q01892 whole entry): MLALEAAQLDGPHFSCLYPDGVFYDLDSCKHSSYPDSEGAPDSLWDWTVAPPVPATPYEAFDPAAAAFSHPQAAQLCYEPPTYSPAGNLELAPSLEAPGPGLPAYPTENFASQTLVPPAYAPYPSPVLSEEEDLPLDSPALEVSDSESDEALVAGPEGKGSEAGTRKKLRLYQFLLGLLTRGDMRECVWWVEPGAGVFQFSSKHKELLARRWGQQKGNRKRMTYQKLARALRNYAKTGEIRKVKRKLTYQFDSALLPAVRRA
# Procedure, shortened: as §1
# ELK3 = target: T6, ELK3 (Homo sapiens, UniProt P41970 1-407); conditions: protein: recombinant; tags: N-terminal GST; dsDNA, one strand shown
# T6 sequence: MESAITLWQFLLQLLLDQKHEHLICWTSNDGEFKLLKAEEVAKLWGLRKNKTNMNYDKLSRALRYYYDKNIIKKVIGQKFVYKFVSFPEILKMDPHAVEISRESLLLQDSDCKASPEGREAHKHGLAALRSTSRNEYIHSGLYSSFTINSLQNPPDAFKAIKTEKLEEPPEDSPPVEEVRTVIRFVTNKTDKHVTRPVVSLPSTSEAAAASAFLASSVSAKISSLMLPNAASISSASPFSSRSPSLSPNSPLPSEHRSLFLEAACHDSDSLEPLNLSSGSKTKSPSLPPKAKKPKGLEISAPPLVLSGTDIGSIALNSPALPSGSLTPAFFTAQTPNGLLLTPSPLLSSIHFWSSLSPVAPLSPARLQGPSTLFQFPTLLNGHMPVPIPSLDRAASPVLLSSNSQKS
# Procedure, shortened: as §1
# FEV = target: T7, FEV (Homo sapiens, UniProt Q99581 1-238); conditions: protein: recombinant; tags: N-terminal GST; dsDNA, one strand shown
# T7 sequence: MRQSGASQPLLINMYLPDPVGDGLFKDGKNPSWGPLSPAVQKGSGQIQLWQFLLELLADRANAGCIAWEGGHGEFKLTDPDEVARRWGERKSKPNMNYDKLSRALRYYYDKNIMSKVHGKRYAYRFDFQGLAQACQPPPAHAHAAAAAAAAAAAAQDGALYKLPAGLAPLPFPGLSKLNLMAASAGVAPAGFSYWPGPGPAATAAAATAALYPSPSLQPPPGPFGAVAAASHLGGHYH
# Procedure, shortened: as §1
# ETV5 = ETV5 (Homo sapiens, UniProt P41161 1-510); conditions: protein: recombinant; tags: N-terminal GST; dsDNA, one strand shown
# Sequence of ETV5 (P41161 whole entry): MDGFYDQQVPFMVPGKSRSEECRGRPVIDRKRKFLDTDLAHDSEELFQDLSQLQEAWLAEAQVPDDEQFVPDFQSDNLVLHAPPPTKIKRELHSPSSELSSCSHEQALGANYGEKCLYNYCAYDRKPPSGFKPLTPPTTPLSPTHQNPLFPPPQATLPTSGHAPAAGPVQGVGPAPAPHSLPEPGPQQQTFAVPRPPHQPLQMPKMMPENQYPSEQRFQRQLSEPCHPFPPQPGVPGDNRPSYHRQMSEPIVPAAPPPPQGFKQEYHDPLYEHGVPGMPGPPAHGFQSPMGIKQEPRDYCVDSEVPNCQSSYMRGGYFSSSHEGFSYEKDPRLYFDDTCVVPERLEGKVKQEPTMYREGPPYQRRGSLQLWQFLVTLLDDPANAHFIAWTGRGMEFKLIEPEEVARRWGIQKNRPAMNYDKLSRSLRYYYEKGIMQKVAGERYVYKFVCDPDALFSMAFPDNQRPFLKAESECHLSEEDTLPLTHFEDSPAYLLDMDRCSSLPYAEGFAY
# Procedure, shortened: as §1
# HSF1 = HSF1 (Homo sapiens, UniProt Q00613 1-529); conditions: protein: recombinant; tags: N-terminal GST; chain copies: 3; dsDNA, one strand shown
# Sequence of HSF1 (Q00613 whole entry): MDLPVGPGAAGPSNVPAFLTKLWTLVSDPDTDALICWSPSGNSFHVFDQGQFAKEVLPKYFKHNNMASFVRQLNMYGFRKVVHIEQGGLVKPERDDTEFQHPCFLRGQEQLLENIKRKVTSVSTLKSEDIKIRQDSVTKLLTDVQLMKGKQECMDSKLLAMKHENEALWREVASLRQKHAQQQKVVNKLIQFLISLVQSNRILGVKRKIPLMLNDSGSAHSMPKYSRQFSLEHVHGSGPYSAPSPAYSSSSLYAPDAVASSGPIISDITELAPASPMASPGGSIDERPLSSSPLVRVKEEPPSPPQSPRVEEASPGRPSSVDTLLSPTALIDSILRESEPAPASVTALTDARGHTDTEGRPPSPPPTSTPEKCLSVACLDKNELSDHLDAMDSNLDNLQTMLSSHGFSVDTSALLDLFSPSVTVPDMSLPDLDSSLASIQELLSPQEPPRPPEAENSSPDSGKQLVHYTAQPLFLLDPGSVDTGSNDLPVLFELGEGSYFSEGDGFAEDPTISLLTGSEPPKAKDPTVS
# Procedure, shortened: as §1
# SPIC = target: T8, SPIC (Homo sapiens, UniProt Q8N5J4 1-248); conditions: protein: recombinant; tags: N-terminal GST; dsDNA, one strand shown
# T8 sequence: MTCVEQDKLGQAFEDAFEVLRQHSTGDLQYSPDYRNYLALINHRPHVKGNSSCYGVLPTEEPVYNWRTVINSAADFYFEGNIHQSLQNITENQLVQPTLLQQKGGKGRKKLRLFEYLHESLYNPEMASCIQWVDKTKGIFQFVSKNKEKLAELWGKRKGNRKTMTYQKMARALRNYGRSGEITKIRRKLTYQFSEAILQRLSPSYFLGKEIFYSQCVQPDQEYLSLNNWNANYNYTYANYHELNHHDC
# Procedure, shortened: as §1
# ELF4 = ELF4 (Homo sapiens, UniProt Q99607 1-663); conditions: protein: recombinant; tags: N-terminal GST; dsDNA, one strand shown
# Sequence of ELF4 (Q99607 whole entry): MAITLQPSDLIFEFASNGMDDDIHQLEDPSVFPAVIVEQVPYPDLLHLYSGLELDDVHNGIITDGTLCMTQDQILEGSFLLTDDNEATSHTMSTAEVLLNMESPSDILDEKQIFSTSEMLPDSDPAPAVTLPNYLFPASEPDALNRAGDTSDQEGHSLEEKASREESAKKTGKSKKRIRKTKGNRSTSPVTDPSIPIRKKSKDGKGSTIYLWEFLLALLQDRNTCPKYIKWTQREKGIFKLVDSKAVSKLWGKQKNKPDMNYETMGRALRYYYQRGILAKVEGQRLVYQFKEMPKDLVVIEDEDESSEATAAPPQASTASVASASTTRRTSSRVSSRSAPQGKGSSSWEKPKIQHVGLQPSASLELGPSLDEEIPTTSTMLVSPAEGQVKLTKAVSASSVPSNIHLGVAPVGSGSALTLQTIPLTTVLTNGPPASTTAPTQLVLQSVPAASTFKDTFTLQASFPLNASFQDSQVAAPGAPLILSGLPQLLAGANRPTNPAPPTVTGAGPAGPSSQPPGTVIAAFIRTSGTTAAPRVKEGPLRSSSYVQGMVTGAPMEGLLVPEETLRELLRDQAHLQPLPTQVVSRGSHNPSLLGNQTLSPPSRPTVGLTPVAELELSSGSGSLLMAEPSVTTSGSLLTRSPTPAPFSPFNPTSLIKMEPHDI
# Procedure, shortened: as §1
# ELK4 = target: T9, ELK4 (Homo sapiens, UniProt P28324-2 1-405); conditions: protein: recombinant; tags: N-terminal GST; dsDNA, one strand shown
# T9 sequence: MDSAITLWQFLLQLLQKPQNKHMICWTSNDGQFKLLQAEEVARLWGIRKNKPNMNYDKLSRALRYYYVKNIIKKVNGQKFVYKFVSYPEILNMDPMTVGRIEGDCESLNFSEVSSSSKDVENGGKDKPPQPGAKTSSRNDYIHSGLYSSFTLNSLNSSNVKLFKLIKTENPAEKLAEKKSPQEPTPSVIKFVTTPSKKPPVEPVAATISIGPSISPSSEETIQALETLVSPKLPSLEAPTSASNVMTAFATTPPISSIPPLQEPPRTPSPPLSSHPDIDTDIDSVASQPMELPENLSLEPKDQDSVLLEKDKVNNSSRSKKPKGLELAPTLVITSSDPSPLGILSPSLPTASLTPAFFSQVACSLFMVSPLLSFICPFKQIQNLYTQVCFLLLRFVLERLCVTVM
# Procedure, shortened: as §1
# ETV2 = target: T10, ETV2 (Homo sapiens, UniProt O00321 1-342); conditions: protein: recombinant; tags: N-terminal GST; dsDNA, one strand shown
# T10 sequence: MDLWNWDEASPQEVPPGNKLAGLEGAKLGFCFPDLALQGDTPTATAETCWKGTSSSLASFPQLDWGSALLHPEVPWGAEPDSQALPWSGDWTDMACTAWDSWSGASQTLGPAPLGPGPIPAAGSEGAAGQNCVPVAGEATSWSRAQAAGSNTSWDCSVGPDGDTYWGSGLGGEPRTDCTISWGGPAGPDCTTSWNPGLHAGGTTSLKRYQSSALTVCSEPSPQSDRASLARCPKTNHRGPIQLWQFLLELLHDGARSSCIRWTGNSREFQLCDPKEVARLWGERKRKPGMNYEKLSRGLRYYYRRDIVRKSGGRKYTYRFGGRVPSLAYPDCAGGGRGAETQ
# Procedure, shortened: as §1
# ELF3 = target: T11, ELF3 (Homo sapiens, UniProt P78545 1-371); conditions: protein: recombinant; tags: N-terminal GST; dsDNA, one strand shown
# T11 sequence: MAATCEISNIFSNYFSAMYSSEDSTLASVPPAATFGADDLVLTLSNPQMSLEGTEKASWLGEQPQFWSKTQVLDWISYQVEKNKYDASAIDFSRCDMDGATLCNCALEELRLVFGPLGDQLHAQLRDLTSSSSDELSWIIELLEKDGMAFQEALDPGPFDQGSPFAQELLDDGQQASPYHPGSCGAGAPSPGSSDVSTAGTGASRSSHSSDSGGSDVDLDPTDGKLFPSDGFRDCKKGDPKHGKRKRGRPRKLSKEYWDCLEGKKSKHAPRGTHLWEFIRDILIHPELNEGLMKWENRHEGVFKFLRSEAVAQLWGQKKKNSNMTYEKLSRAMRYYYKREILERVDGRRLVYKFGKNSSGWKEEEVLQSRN
# Procedure, shortened: as §1
# ETV1 = ETV1 (Homo sapiens, UniProt P50549 1-477); conditions: protein: recombinant; tags: N-terminal GST; dsDNA, one strand shown
# Sequence of ETV1 (P50549 whole entry): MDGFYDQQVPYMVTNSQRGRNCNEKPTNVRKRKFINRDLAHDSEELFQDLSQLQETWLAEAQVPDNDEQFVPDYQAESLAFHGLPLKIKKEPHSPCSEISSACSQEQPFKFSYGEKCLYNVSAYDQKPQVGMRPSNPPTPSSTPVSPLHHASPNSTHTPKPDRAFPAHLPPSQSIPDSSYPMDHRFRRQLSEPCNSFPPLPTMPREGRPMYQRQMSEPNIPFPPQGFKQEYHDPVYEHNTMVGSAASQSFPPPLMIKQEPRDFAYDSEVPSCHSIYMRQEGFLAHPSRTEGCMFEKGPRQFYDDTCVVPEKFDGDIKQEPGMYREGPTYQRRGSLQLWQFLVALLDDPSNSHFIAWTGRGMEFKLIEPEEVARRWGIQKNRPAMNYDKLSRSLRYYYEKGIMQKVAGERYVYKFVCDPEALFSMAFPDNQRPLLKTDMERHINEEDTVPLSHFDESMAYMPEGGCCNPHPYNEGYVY
# Procedure, shortened: as §1
sequence,measurement,setting,value
ATGCAC,binding signal,FLI1,"1.28 fold enrichment (6-mer frequency, TF over GST control)"
same,binding signal,ELK1,"1.33 fold enrichment (6-mer frequency, TF over GST control)"
same,binding signal,GABPA,"1.33 fold enrichment (6-mer frequency, TF over GST control)"
same,binding signal,ERG,"1.2 fold enrichment (6-mer frequency, TF over GST control)"
same,binding signal,ELF1,"1.3 fold enrichment (6-mer frequency, TF over GST control)"
same,binding signal,EHF,"1.21 fold enrichment (6-mer frequency, TF over GST control)"
same,binding signal,SPI1,"1.3 fold enrichment (6-mer frequency, TF over GST control)"
same,binding signal,SPIB,"1.34 fold enrichment (6-mer frequency, TF over GST control)"
same,binding signal,ELK3,"1.34 fold enrichment (6-mer frequency, TF over GST control)"
same,binding signal,FEV,"1.37 fold enrichment (6-mer frequency, TF over GST control)"
same,binding signal,ETV5,"1.28 fold enrichment (6-mer frequency, TF over GST control)"
same,binding signal,HSF1,"1.03 fold enrichment (6-mer frequency, TF over GST control)"
same,binding signal,SPIC,"1.19 fold enrichment (6-mer frequency, TF over GST control)"
same,binding signal,ELF4,"1.3 fold enrichment (6-mer frequency, TF over GST control)"
same,binding signal,ELK4,"1.36 fold enrichment (6-mer frequency, TF over GST control)"
same,binding signal,ETV2,"1.3 fold enrichment (6-mer frequency, TF over GST control)"
same,binding signal,ELF3,"1.36 fold enrichment (6-mer frequency, TF over GST control)"
same,binding signal,ETV1,"1.19 fold enrichment (6-mer frequency, TF over GST control)"
